Assay [1] is described as follows: ATG_M_61_CIS: Attagene CIS-FACTORIAL HepG2 Assay for M61 Transcription Factor (Internal Marker) (AID 2282937). Conditions: HepG2 Attagene CIS-FACTORIAL M61 internal marker reporter; actives raise or lower the signal. The method, boiled down:
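Background-control endpoint: HepG2 cells with cis-regulated reporter constructs, 24 h exposure, reporter mRNA detected via fluorescent primer extension and capillary electrophoresis; values from bidirectional fitting with DMSO baseline.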

Assay [2] is described as follows: ATG_EGR_CIS: Attagene CIS-FACTORIAL HepG2 Assay for human Early Growth Response 1 (EGR1) (AID 2282938). Conditions: HepG2 Attagene CIS-FACTORIAL EGR reporter mRNA; actives raise or lower the signal. The method in brief:
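Endpoint derived by bidirectional fitting versus DMSO vehicle. Method: cis-promoter reporter units transfected into HepG2, 24 h dosing, RNA isolation, RT-PCR with 6-FAM primer extension and HpaI digestion, then capillary electrophoresis fluorescence detection.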

Assay [3] can be described thus: ATG_M_19_CIS: Attagene CIS-FACTORIAL HepG2 Assay for M19 Transcription Factor (Internal Marker) (AID 2282939). Conditions: HepG2 Attagene CIS-FACTORIAL M19 internal marker reporter; actives raise or lower the signal. The method, boiled down:
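In this multiplexed cell assay, transiently transfected HepG2 reporter units report endogenous transcription-factor activity; after 24 hours of treatment, labelled reporter cDNA fragments are quantified by capillary electrophoresis and fitted bidirectionally against DMSO.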

Assay [4] in a line: ATG_ERE_CIS: Attagene CIS-FACTORIAL HepG2 Assay for Estrogen Response Element (ERE) (AID 2282940). Particulars: HepG2 ERE cis-reporter, Attagene RNA transcript; actives raise or lower the signal. The method, boiled down: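 Measuring endogenous transcription factor output, the assay doses transfected HepG2 cells for 24 hours and quantifies reporter transcripts by fluorescent RT-PCR and capillary electrophoresis, with DMSO as baseline.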

Assay [5] is described as follows: ATG_Ets_CIS: Attagene CIS-FACTORIAL HepG2 Assay for human Erythroblast Transformation Specific (ETS) (AID 2282941). Conditions: HepG2 ETS cis-reporter transcription, actives raise or lower the signal. The method in brief: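 Bidirectional fit versus DMSO of reporter mRNA signal, detected by RT-PCR and capillary electrophoresis in HepG2 cells transiently transfected with cis-element reporters and dosed 24 h.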

Assay [6] addresses Hepatocyte nuclear factor 3-beta (Homo sapiens) (UniProt Q9Y261). In words: ATG_FoxA2_CIS: Attagene CIS-FACTORIAL HepG2 Assay for human Forkhead box A2 (FOXA2) (AID 2282942). Conditions: HepG2 cis-reporter transcription factor activity, 24 h; actives raise or lower the signal. The method in brief: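 Measured: reporter mRNA induction or loss in HepG2 transiently carrying multiple cis-regulated reporter units, 24 h after dosing. Quantified by RT-PCR plus capillary electrophoresis, normalised to DMSO.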

Assay [7] is described as follows: ATG_FoxO_CIS: Attagene CIS-FACTORIAL HepG2 Assay for human Forkhead box O (FoxO) (AID 2282943). Particulars: HepG2 Attagene cis-reporter, FoxO element, mRNA; actives raise or lower the signal. The method in brief: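 HepG2 cells transiently transfected with cis-element-driven reporter units report endogenous FoxO activity. After 24 h chemical exposure, reporter mRNA quantified by RT-PCR, fluorescent labeling, HpaI digestion and capillary electrophoresis; bidirectional fit versus DMSO.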

Assay [8] is described as follows: ATG_GATA_CIS: Attagene CIS-FACTORIAL HepG2 Assay for human GATA Binding Protein (AID 2282944). Conditions: HepG2 GATA cis-element reporter, Attagene multiplex mRNA; actives raise or lower the signal. The method in brief:
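Measures endogenous transcription factor-driven reporter mRNA in HepG2 cells transiently carrying cis-regulated constructs. 24 h dosing; RNA via oligo(dT) reverse transcription, PCR, HpaI digestion, capillary electrophoresis; fitted relative to DMSO.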

The nature of assay [9]: ATG_GLI_CIS: Attagene CIS-FACTORIAL HepG2 Assay for human Zinc Finger Protein GLI1 (AID 2282945). Particulars: HepG2, Attagene cis-factorial reporter mRNA, GLI element; actives raise or lower the signal. The method in brief: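 Transiently transfected HepG2 cells report endogenous transcription factor activity via cis-element-driven reporter units. After 24 h compound exposure, reporter mRNA was measured by RT-PCR with capillary electrophoresis; bidirectional fitting against DMSO baseline.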

For assay [10], the target named is Bile acid receptor (Homo sapiens) (UniProt Q96RI1). Briefly: ATG_IR1_CIS: Attagene CIS-FACTORIAL HepG2 Assay for human Nuclear Receptor Subfamily 1 Group H Member 4 (NR1H4), IR1 submotif (AID 2282946). Particulars: IR1 reporter transcription, actives raise or lower the signal. The method, boiled down:
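Fluorescence of capillary-separated, HpaI-digested RT-PCR reporter products gave IR1-element mRNA induction in HepG2 cells 24 h after dosing. Endogenous transcription factors drove the cis-regulated reporters; activity was fitted bidirectionally against DMSO.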

Assay [11] can be described thus: ATG_ISRE_CIS: Attagene CIS-FACTORIAL HepG2 Assay for human Interferon Regulatory Factor 1 (IRF1) binding to an Interferon-Stimulated Response Element (ISRE) (AID 2282948). Particulars: HepG2 ISRE cis-reporter (Attagene), mRNA transcription readout; actives raise or lower the signal. The method in brief: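 Uses HepG2 liver cells transfected with cis-regulated reporters and measures mRNA 24 h post-dosing through RT-PCR, primer-extension labelling and capillary electrophoresis, with DMSO as negative control.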

Assay [12] is described as follows: ATG_M_06_CIS: Attagene CIS-FACTORIAL HepG2 Assay for M06 Transcription Factor (Internal Marker) (AID 2282950). Particulars: HepG2 Attagene CIS-FACTORIAL M06 internal marker reporter; actives raise or lower the signal. The method in brief: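 One of many multiplexed endpoints: HepG2 reporter mRNA after 24 h dosing, detected by RT-PCR and capillary electrophoresis fluorescence; gain or loss of signal analysed against DMSO.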

In assay [13] the target is Hypoxia-inducible factor 1-alpha (Homo sapiens) (UniProt Q16665). In words: ATG_HIF1a_CIS: Attagene CIS-FACTORIAL HepG2 Assay for human Hypoxia Inducible Factor 1 (HIF1A) (AID 2282951). Particulars: HepG2 Attagene cis-factorial HIF1a reporter transcription; actives raise or lower the signal. The method, boiled down: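 Dosed 24 h, transfected HepG2 cells yielded total RNA whose reporter transcripts were RT-PCR-amplified and sized by capillary electrophoresis using fluorescent labelling; DMSO defined baseline, with gain and loss of signal both fitted.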

Assay [14] has as its target Hepatocyte nuclear factor 6 (Homo sapiens) (UniProt Q9UBC0). Briefly: ATG_HNF6_CIS: Attagene CIS-FACTORIAL HepG2 Assay for human Hepatocyte Nuclear Factor 6 (HNF6) (AID 2282952). Conditions: HepG2 Attagene cis-factorial HNF6 reporter transcription; actives raise or lower the signal. The method in brief:
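First, HepG2 cells were transfected with the multiplexed cis reporter library and dosed with chemical for 24 h. Next, RNA was reverse-transcribed, PCR-amplified and fluorescently labelled. Finally, HpaI-digested fragments were read by capillary electrophoresis.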

Assay [15] has as its target Heat shock factor protein 1 (Homo sapiens) (UniProt Q00613). In words: ATG_HSE_CIS: Attagene CIS-FACTORIAL HepG2 Assay for human Heat Shock Transcription Factor 1 (HSE) (AID 2282953). Conditions: HepG2 HSE cis-reporter, Attagene RNA transcription; actives raise or lower the signal. The method, boiled down: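 Using HepG2 with transfected cis-driven reporter constructs, compound effects on endogenous factor activity are scored as reporter mRNA change at 24 h. Detection: RT-PCR, HpaI digestion, capillary electrophoresis; bidirectional fitting to DMSO.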

The nature of assay [16]: ATG_MRE_CIS: Attagene CIS-FACTORIAL HepG2 Assay for human Metal Responsive Element (MRE) (AID 2282954). Particulars: HepG2 MRE cis-reporter transcription, Attagene multiplex; actives raise or lower the signal. The method in brief:
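Measured here is mRNA induction from an MRE cis-element reporter in HepG2 after 24 h, quantified by fluorescence of labelled RT-PCR products on capillary electrophoresis; gain- and loss-of-signal fits use DMSO as baseline.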

Assay [17] can be described thus: ATG_GRE_CIS: Attagene CIS-FACTORIAL HepG2 Assay for human Glucocorticoid Response Elements (GRE) (AID 2282947). Conditions: HepG2 GRE cis-reporter, Attagene multiplex mRNA; actives raise or lower the signal. The method, boiled down: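 Fluorescence intensity of reporter-specific cDNA fragments, separated by capillary electrophoresis, provides the signal. Constructs carry cis-regulating promoters in transiently transfected HepG2 liver cells; 24 h incubation; fitting is bidirectional against DMSO.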

The nature of assay [18]: ATG_M_32_CIS: Attagene CIS-FACTORIAL HepG2 Assay for M32 Transcription Factor (Internal Marker) (AID 2282949).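 Note: background control marker of the multiplexed CIS panel rather than a real target.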 Conditions: HepG2 Attagene cis-factorial M32 reporter, mRNA; actives raise or lower the signal. The method, boiled down: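 HepG2 transfectants (cis-regulated reporter transcription units) dosed 24 h. Reporter mRNA by RT-PCR plus CE, analysed as gain or loss relative to DMSO.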

Assay [19] is described as follows: ATG_PBREM_CIS: Attagene CIS-FACTORIAL HepG2 Assay for human Phenobarbital-responsive Enhancer Module (PBREM) (AID 2282955). Conditions: HepG2 PBREM cis-reporter, Attagene multiplexed transcription; actives raise or lower the signal. The method in brief:
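Transfected liver-derived HepG2 cells exposed 24 h; PBREM reporter transcript quantified via RT-PCR and capillary electrophoresis, with activity in either direction referenced to DMSO.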

Molecules are shown by their SMILES. Calls of active or inactive are those of the source. Rule for the calls: active = hit-call score of the fitted dose curve at least 0.9, where 1 is the maximum; inactive = score below 0.9.

A word on the AC50: it is the concentration at which the activity in the assay is half-maximal.

Sequence of Hypoxia-inducible factor 1-alpha (Homo sapiens) (Q16665 whole entry, looked up): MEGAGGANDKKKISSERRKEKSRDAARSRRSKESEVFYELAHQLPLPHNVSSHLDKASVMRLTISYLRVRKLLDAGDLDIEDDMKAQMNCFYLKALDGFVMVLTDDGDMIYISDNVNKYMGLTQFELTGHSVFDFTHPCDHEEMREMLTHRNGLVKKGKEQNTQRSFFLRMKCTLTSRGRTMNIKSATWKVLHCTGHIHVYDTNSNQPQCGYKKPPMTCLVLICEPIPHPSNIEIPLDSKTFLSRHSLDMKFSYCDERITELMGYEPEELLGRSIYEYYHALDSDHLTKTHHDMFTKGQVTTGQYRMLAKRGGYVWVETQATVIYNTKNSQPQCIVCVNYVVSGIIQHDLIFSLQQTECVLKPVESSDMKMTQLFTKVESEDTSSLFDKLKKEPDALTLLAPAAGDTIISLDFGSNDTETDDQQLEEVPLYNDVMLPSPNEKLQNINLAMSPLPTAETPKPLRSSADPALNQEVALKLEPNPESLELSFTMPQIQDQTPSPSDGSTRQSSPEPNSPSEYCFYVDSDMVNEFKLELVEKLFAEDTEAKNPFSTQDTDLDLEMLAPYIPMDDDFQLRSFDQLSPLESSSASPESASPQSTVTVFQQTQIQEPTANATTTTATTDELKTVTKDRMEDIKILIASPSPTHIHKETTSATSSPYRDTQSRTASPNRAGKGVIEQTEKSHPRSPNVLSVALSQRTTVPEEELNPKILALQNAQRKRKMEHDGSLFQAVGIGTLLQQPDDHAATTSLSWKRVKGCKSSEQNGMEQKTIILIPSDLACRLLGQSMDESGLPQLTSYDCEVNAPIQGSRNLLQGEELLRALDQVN
Sequence of Heat shock factor protein 1 (Homo sapiens) (Q00613 whole entry, looked up): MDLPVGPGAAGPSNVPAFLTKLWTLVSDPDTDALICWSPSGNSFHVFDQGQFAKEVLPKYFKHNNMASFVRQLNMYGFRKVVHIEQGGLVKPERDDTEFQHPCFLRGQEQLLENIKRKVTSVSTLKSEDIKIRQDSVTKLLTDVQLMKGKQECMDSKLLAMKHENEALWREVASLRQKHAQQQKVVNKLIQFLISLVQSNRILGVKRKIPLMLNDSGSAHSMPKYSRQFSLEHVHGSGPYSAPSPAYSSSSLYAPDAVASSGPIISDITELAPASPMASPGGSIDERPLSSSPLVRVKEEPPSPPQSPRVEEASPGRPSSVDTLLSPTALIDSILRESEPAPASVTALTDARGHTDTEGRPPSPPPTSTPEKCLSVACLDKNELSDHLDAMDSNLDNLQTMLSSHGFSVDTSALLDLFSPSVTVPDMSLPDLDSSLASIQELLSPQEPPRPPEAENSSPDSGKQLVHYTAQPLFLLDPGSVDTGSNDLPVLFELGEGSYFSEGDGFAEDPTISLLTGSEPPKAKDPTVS
Sequence of Hepatocyte nuclear factor 3-beta (Homo sapiens) (Q9Y261 whole entry, looked up): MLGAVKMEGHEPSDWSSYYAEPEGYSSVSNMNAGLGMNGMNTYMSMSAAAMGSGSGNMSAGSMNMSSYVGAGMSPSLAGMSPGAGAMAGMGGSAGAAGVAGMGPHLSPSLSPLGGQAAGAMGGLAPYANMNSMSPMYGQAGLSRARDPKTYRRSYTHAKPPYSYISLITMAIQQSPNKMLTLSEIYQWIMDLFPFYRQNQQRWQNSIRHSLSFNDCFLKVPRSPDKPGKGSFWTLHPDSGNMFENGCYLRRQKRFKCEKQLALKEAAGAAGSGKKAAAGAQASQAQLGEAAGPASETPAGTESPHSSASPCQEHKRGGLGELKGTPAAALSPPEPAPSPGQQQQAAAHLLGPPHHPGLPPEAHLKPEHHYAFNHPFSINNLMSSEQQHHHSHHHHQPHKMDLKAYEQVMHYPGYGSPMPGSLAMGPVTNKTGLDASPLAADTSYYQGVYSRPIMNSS
Sequence of Hepatocyte nuclear factor 6 (Homo sapiens) (Q9UBC0 whole entry, looked up, the tested form may be a part): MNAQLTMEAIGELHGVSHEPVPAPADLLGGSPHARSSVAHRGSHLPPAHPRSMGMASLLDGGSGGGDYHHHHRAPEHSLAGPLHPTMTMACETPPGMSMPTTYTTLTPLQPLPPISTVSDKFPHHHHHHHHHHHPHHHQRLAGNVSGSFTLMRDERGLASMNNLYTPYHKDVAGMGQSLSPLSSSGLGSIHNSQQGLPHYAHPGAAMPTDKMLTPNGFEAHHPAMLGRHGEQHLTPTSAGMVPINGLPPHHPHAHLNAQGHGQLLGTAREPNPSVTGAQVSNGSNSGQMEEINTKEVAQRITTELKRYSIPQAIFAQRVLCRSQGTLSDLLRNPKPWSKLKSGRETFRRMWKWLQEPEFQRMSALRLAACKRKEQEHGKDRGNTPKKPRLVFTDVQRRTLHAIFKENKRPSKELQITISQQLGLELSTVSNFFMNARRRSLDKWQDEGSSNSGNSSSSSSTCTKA
Sequence of Bile acid receptor (Homo sapiens) (Q96RI1 whole entry, looked up): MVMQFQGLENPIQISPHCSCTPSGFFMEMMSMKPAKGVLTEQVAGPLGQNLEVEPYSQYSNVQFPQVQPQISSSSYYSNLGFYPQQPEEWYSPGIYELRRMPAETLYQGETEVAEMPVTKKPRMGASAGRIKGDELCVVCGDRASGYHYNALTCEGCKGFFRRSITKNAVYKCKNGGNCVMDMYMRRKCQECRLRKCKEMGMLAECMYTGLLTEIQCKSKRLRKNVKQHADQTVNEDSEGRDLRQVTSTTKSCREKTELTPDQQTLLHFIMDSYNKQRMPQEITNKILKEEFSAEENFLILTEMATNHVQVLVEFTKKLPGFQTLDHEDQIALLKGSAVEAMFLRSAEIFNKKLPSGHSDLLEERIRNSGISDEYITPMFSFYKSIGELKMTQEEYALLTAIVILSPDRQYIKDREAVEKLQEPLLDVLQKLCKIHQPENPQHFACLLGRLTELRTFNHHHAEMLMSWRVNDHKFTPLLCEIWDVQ

Take `O=C1OC(=O)c2cc(Oc3ccc4c(c3)C(=O)OC4=O)ccc21`: the outcome in assay [1], in assay [2], in [3], in [4], in assay [5] and in assay [6] was inactive. For the same compound, the outcome in [7], in assay [8], in assay [9], in assay [10], in [11] and in assay [12] was inactive. For the same compound, the outcome in assay [13], in [14], in [15] and in [16] was inactive.

`CC(C)CCCCCOC(=O)CCS`: the compound was called inactive in [1], in [2], in assay [3], in [4], in assay [5] and in assay [6]. Also, the outcome in [7], in assay [8], in assay [9], in assay [17], in assay [11] and in assay [18] was inactive. Besides, the compound was classed as inactive in assay [12], in assay [13], in assay [14], in assay [15] and in assay [16].

Regarding `CCCCCCCCCCCCCOP(=O)(O)O`, the call in assay [1], in [2], in assay [3], in [5], in assay [6] and in assay [7] was inactive. Also, the result in assay [8], in assay [9], in assay [17], in assay [11], in [18] and in assay [12] was inactive. In addition, the compound was called inactive in assay [13], in assay [14], in [15], in assay [16] and in [19].

On to `CCCCCc1ccc(Cl)cc1`, for which the compound was classed as inactive in [1], in assay [2], in assay [3], in assay [4], in assay [5] and in [6]. The outcome in assay [7], in [8], in [9], in [17], in [18] and in [12] was inactive. For the same compound, the compound was called inactive in [13], in [15] and in assay [16].

`C[Si](C)(CCCN)O[Si](C)(C)CCCN`: the compound was called inactive in assay [1], in assay [2], in assay [3], in assay [4], in assay [5] and in [6]. Also, the result in assay [7], in assay [8], in assay [9], in assay [17], in assay [11] and in [18] was inactive. Also, the compound was called inactive in assay [12], in [13], in assay [15], in assay [16] and in [19].

`C=CC(=O)NC(C)(C)CS(=O)(=O)O`: the compound was classed as inactive in assay [1], in assay [2], in assay [3], in [4], in [5] and in assay [6]. In addition, the call in [7], in [8], in assay [9], in [11], in assay [18] and in assay [12] was inactive. In addition, the compound was called inactive in assay [13], in assay [14], in [15], in assay [16] and in assay [19].

With `CCO[Si](C)(OCC)OCC`, the call in [1], in assay [2], in assay [3], in assay [4], in [5] and in assay [6] was inactive. Moreover, the call in [7], in assay [8], in assay [9], in assay [17], in assay [11] and in [18] was inactive. Moreover, the outcome in [12], in assay [13], in [14], in assay [15], in assay [16] and in assay [19] was inactive.

For `CN(C)c1ccc(N=Nc2ccccc2C(=O)O)cc1`, the result in assay [1], in assay [3], in [5], in [6], in assay [8] and in [9] was inactive. In addition, the compound was called inactive in [17], in [18], in [12] and in assay [19]. The AC50 in assay [2] is 47.4 µM (active); in [7] it was 66.9 µM (active); in [11], 58.1 µM (active); in assay [13] it was 17.9 µM (active); in assay [15] it was 56.5 µM (active); in [16], 43.9 µM (active).

For `CCCCCCC1(C)CCC(=O)O1` (stereo unspecified), the call in assay [1], in assay [2], in assay [3], in [4], in assay [5] and in assay [6] was inactive. Also, the outcome in [7], in [8], in assay [9], in assay [18], in assay [12] and in assay [13] was inactive. Moreover, the call in assay [14], in assay [15], in assay [16] and in assay [19] was inactive.

Regarding `Cc1ccc(C(C)(C)C)cc1`, the call in [1], in [2], in assay [3], in assay [4], in [5] and in assay [6] was inactive. In addition, the compound was classed as inactive in assay [7], in assay [8], in assay [9], in assay [11], in [18] and in assay [12]. Moreover, the result in assay [13], in assay [14], in assay [15], in [16] and in assay [19] was inactive.

The values above are taken from PubChem BioAssay (EPA / NIEHS).
